# JMJD2E inh: inhibitors of human JMJD2E histone demethylase; B2RXH2; JMJD2E catalytic domain, FDH-coupled NADH fluorescence (FDH is formaldehyde dehydrogenase); Potency, µM (titrated, usually from 57.1 µM), without a hit: top-dose activity change, negative = inhibition, usual class: inhibitors; 230,000 compounds, 1.6% hits; active = well fitted inhibition curve with a large enough effect, not every such curve was filed as active; inconclusive = small, poorly fitted or top-dose-only effect, or another doubt; inactive = no such curve, though single readings can be large or run the other way;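 also: potency is read from the fitted curve at half-maximal effect; 0% = wells with enzyme and -100% = buffer wells without enzyme; nearly all actives have a fitted effect of over 50% in size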
# Target sequence (B2RXH2 1-337 limits assumed): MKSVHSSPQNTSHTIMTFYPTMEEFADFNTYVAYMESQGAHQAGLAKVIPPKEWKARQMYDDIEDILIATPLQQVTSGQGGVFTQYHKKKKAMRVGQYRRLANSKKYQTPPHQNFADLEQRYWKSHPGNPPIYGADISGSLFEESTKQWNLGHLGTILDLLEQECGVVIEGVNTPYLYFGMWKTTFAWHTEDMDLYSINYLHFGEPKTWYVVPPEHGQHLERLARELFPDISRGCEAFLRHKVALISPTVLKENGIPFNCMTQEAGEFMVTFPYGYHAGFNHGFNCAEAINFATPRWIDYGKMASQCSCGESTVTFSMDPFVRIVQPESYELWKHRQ
# Tau fibril ThT: blocks human tau fibril formation measured by thioflavin T. recombinant tau K18 P301L, heparin-induced fibrillization, ThT fluorescence. AID 1460. P10636. Potency, µM (top dose mostly 57.4 µM), inactives show top-dose activity, negative = inhibition, actives largely listed as inhibitors. 270,000 compounds, 2.1% hits; also: potency is read from the fitted curve at half-maximal effect; nearly all actives have a fitted effect of over 55% in size
# Target sequence (P10636 561-689 P618L limits assumed): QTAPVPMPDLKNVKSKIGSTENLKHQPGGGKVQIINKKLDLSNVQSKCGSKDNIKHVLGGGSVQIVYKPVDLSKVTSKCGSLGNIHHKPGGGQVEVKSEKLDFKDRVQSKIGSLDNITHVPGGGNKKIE
#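 In this qHTS, human K18 P301L tau is incubated with compound and heparin for 6 hr at 37 C, and Thioflavin T fluorescence then reports fibril load.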
# Tau fibril FP: inhibitors of human tau fibril formation; P10636; AID 1468; K18 P301L tau heparin fibrillization, Alexa594 FP, 6 h; Potency, µM (doses to about 57.7 µM), for the others: at the highest dose activity, negative = inhibition, hits mostly inhibitors; 280,000 compounds, 0.39% hits; also: potency is read from the fitted curve at half-maximal effect; nearly all actives have a fitted effect of over 55% in size
#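 Recombinant K18 P301L […], labeled with Alexa 594 at 0.24 uM over 15 uM unlabeled; heparin inducer 20 uM final; 37 C, 6 hr; FP endpoint.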
# Tau fluor counter: counter-screen for tau fibril formation inhibitors; tau K18 P301L Alexa594 fluorescence, heparin fibrillization; 280,000 compounds, 0.93% hits; Potency, µM (doses to about 57.7 µM), inactives show at the highest dose activity change, negative = decrease; also: potency is read from the fitted curve at half-maximal effect; nearly all actives have a fitted effect of over 55% in size
#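 Human tau K18 P301L (15 uM unlabeled, 0.24 uM Alexa 594-labeled) in 100 mM sodium acetate pH 7 with 20 uM heparin, 6 hr at 37 C. ThT 30 uM added, 1 hr ambient; Alexa 594 FP and total fluorescence read at 555/632 nm.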
# FBPA coupling cs: coupling enzyme interference in Giardia aldolase counter-screen; coupling enzyme system counterscreen, AmpLite Red fluorescence; activity change, negative = inhibition, % at 58.2 µM, hits read low; 290,000 compounds, 0.67% hits; in the data active = activity change below about -30%
#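 Coupling enzymes only (glyceraldehyde-3-phosphate) + compound, at 57.5 uM final, 10 min RT; add substrate/coupling/AmpLite Red mix, 20 min RT; fluorescence ex 525/em 598 nm. Actives flag coupling-system interference.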
# Active calls of the source: *; u = inconclusive; x = no result shown; ! = not confirmed by another sample; [ ] = another dose, or the depositor's remark. Only some compounds are listed: those with a hit (about 3% of all), similar ones and a draw of the others. Unless noted, calls follow the shape of the dose curve; as a rule, active = well fitted curve in the direction sought with a large enough effect; inconclusive = small, poorly fitted or top-dose-only effect, or another doubt; inactive = no such curve, though single readings can be large; an effect the other way counts as inactive or inconclusive. Unless noted, % is scaled to controls: 0 for no effect and ±100 for the full control effect.
SMILES,JMJD2E inh,Tau fibril ThT,Tau fibril FP,Tau fluor counter,FBPA coupling cs
CCOC(=O)C1(C)/C(=N/Nc2cccc(Cl)c2)C(=O)C(=O)N1c1ccccc1 (configuration not stated),-11%,20µM*,-4%,-16%,4
Cc1ccccc1NCC(=O)N/N=C/c1c[nH]c2ccccc12,0%,u,u,16µM*[quencher],-9
NC(N)=N/N=C/c1cccc([N+](=O)[O-])c1O,1%,-2%,0%,-8%,1
O=C1C(=O)c2c(C(=O)c3ccccc3)coc2-c2ccccc21,u,2.5µM*,7.9µM*,u,-80*
CCOc1ccc(CCNC(=O)c2ccc(-c3nc(COc4ccc(C)cc4)c(C)o3)cc2)cc1,x,-11%,-7%,1%,x
CCC1=C/C(=C/N(C)c2ccccc2)C(=O)S1,-8%,25µM*,u,u,-1
CN1CCN(c2ccc(NC(=O)c3ccc([N+](=O)[O-])o3)cc2Cl)CC1,x,x,x,x,-2
Cc1nn2c(NC(C)C)c3c(nc2c1-c1ccccc1)CCC3,u,28µM*,u,u,2
O=C1c2ccccc2-c2ccc(C(=O)N3CCOCC3)cc21,-3%,-7%,6%,-1%,1
CCOC(=O)c1cnc(-c2ccccc2)[nH]c1=O,-5%,1%,4%,1%,-15
Clc1ccc(C2Nc3cccc4cccc(c34)N2)cc1Cl,x,x,x,x,-5
COCCCN1C(=O)/C(=C/c2ccc(CNS(=O)(=O)c3ccccc3)o2)C(C(=O)OC)=C1C,u,14µM*,u,-19%,-11
C[C@H](O)C(N)C(=O)O (some centres not stated),x,x,x,x,2
CCOC(=O)c1scc(-c2ccccc2)c1S(=O)(=O)Nc1ccc(N(C)C)cc1,x,u,-1%,u,x
O=C(Nc1ccccc1Cl)N1CCC2(CC1)Oc1ccccc1C(=O)N2Cc1ccc(F)cc1,x,0%,2%,-9%,x
CCOC(=O)C1=C(c2ccccc2)O/C(=C(/C#N)C(F)(F)F)S1,-14%,16µM*,u,u,0
CCOC(=O)c1c(NC(=O)c2ccc(S(=O)(=O)N(CC(C)C)CC(C)C)cc2)sc2c1CCN(CC)C2,x,-4%,-2%,-6%,x
Cc1oc(C(=O)Nc2ccc(O)cc2)cc1COc1ccccc1,2%,u,9%,-30%,-32*
CC(C)(C)C(=O)OCc1cc(=O)n2nc(C3CC3)sc2n1,x,-3%,-4%,-3%,x
COc1ccc2nc3c(cc2c1)Cn1c-3nc2ccccc2c1=O,x,x,x,x,0
COc1ccc(-c2c(-c3ccc(O)cc3O)n[nH]c2C(F)(F)F)cc1,-15%,-17%,5%,11µM*[quencher],1
CCOC(=O)N1CCN(c2ncnc3c2[nH]c2ccc(OC)cc23)CC1,u,8.9µM*,3%,-29%,-2
CC1CN(C(=O)N2CCC(C(=O)NCc3cccs3)CC2)c2cc(Cl)ccc2O1 (configuration not stated),x,-12%,-7%,-7%,x
Cc1cccc(OCCSc2nc3ccc(NC(=O)c4cccs4)cc3s2)c1,x,7%,7.1µM*,u,x
CN(C)CCNC(=O)C(=O)NCC(c1cccnc1)N1CCN(c2ccccc2)CC1 (configuration not stated),x,-6%,3%,-8%,x
SMILES,JMJD2E inh,Tau fibril ThT,Tau fibril FP,Tau fluor counter,FBPA coupling cs
Cc1ccc2[nH]c(-c3cccc(N)c3)cc2c1,u,10µM*,u,14µM*[quencher],2
CC(C)(C)OC(=O)CNC(=O)c1[nH]cnc1C(=O)Nc1ccc(Cl)cc1,-1%,u,25µM*,u,1
CC[n+]1c(/C=C/C=C/N(C(C)=O)c2ccccc2)sc2ccccc21,-18%,11µM*,u,8.9µM*[fluorescent],-6
CC1=C(c2ccc(C)cc2)S(=O)(=O)N(Cc2ccc(C(=O)Nc3ccc(C)c(F)c3)cc2)C1=O,x,12%,u,-17%,x
CCCC(=O)Oc1c(Sc2ccc(C)cc2)c(C)nn1-c1ccccc1,x,25µM*,u,-28%,x
C[n+]1ccc(/C=C/c2ccccc2O)c2ccccc21,-19%,u,-5%,-14%,-11
Cc1cc(=O)[nH]c(SCC(=O)/C=C2\N(C)c3ccccc3C2(C)C)n1,u,u,u,25µM*[fluorescent],9
O=C(Nc1cc(Sc2nc3ccccc3s2)cc([N+](=O)[O-])c1)c1ccccc1,-9%,0%,5%,4µM*[quencher],-3
Oc1ccc(N=Nc2nc(-c3ccccc3)c(-c3ccccc3)[nH]2)cc1,-7%,4.5µM*,u,11µM*[quencher],0
O=S(=O)(c1cccs1)N1CCN(c2ccccc2)CC1,x,x,x,x,-2
COc1ccc(-c2nnc3n2N=C(c2ccc(OC)c(OC)c2)CS3)cc1,x,x,x,x,-1
CSc1nc(O)c(C(c2cccc([N+](=O)[O-])c2)c2c(O)nc(SC)[nH]c2=O)c(=O)[nH]1,-4%,11µM*,u,-28%,12
Nc1nnc2c(n1)CCCC2,u,u,u,u,-30*
CCCCCC(=O)Nc1nc(C)c(-c2csc(Nc3cc(Cl)ccc3C)n2)s1,-2%,u,7%,u,-1
CC1=C(C#N)c2nc(N)c(C#N)c(C)c2/C1=C\c1ccc(-c2ccccc2C(=O)O)o1,u,8.9µM*,u,u,2
O=S(=O)(O)c1cccc(N=Nc2c(O)ccc3ccccc23)c1,-9%,x,u,-23%,5
C/C(=N/NC(=O)c1ccncc1)C1=C(O)CC(C)(C)CC1=O,14µM*,-1%,-13%,-4%,0
O=Nc1ccc(O)c2ncccc12,25µM*,u,u,-29%,-35*!
Fc1ccc(NC(=S)Nc2cccc3ccccc23)cc1F,x,x,x,x,-2
CCN1CCc2nc3sc(C(=O)c4ccccc4)c(N)c3cc2C1,x,8.9µM*,-12%,16µM*[quencher],x
Cc1c(C(=O)Nc2nc3ccccc3[nH]2)oc2ccc(Br)cc12,u,u,5%,-16%,-2

# Bioassay records deposited in PubChem BioAssay by National Center for Advancing Translational Sciences (NCATS).
